The list is not random: actives were taken first. Their share in the collection is about 8%.
MARV entry inh: qHTS for inhibitors of binding or entry into cells for Marburg Virus | actives 1.8% (n = 300,000) | Potency, µM (doses to about 37.8 µM), most hits filed as inhibitors | Marburg virus pseudotyped entry inhibition, cell reporter; calls by dose curve; tested in HEK293 cells
SARS PLpro yeast: qHTS of Yeast-based Assay for SARS-CoV PLP. S. cerevisiae expressing SARS-CoV PLpro, growth rescue. Potency, µM (doses to about 32.9 µM), most hits filed as activators. actives 0.19% (n = 330,000); calls by dose curve; further: nearly all actives have a fitted effect of over 55% in size
FMDV inh: High Throughput Screening for Foot and Mouth Disease Virus Antivirals; FMDV antiviral cell-based qHTS; Potency, µM (highest dose often 57.9 µM), usual class: inhibitors; actives 1.2% (n = 410,000); AID 1159524, 2015; calls by dose curve; tested in HEK293T cells; further: read-out not given here; nearly all actives have a fitted effect of over 45% in size
Lassa entry inh: qHTS for Inhibitors of binding or entry into cells for Lassa Virus; Lassa virus pseudotype entry inhibition, cell reporter; Potency, µM (highest dose often 37.9 µM), usual class: inhibitors; actives 1.2% (n = 300,000); AID 540256, 2011; calls by dose curve; tested in HEK293 cells; further: nearly all actives have a fitted effect of over 50% in size
HCMV inh: qHTS Assay for inhibitors of the human cytomegalovirus (HCMV). actives 4.5% (n = 410,000). activity change, negative = inhibition, % at 57.5 µM. HFF cells, HCMV-luciferase reporter, 72 h; hits give low values; in the data active means activity change below about -60%; inconclusive means no clear call, values can overlap the other calls; inactive means above about -39%
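Two compound doses tested in HFFs infected with HCMV-luciferase, MOI 1 PFU/cell, 72 h at 37C. Lysate luminescence read with OneGlo; data normalized against buffer-only and 10uM Salinomycin inhibitor controls.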
HCV inh: qHTS Assay for Inhibitors of Hepatitis C Virus (HCV); Huh7.5.1 HCVcc-Cre infection, luciferase reporter, 44 h; Potency, µM (highest dose often 41.8 µM), actives largely listed as inhibitors; actives 3.4% (n = 340,000); active means well fitted inhibition curve with a large enough effect; inconclusive means small, poorly fitted or top-dose-only effect, or another doubt; inactive means no such curve, though single readings can be large or run the other way
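Cells seeded at 1,000/well and cultured 4 h, then compounds added followed by HCVcc-Cre virus (~0.5 moi). After 44 h further culture, luciferase substrate was added, plates held 15 min at room temperature, and luminescence read for 15 sec.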
A number is an active result; i = inactive; ? = inconclusive; nt = not tested or not shown; + = active, no number.

SMILES	MARV entry inh	SARS PLpro yeast	FMDV inh	Lassa entry inh	HCMV inh	HCV inh
CCCN(C(=O)c1cc2c(=O)oc3ccccc3c2s1)c1ccccc1C	i	nt	40µM	i	i	nt
O=C(Cc1csc(Nc2nc(=S)[nH]c3ccccc23)n1)NCCCN1CCN(c2ccccc2F)CC1	?	i	i	nt	-97.9	3.98µM
Cn1nnc2cc(NC(=O)Nc3cccc(Cl)c3)ccc21	nt	i	i	nt	-102.4	i
CC12CC(c3ccccc3O1)N(C(=O)c1ccco1)C(=S)N2c1ccc(F)cc1 (centres undefined)	?	i	i	?	i	2.8µM
CC(C)Cn1c(N)c(C(=O)COC(=O)[C@H](C)NC(=O)c2ccccc2Cl)c(=O)n(C)c1=O	i	i	i	i	i	i
COc1ccc(OC)c(CCNC(=O)c2nc(-c3ccc(Cl)cc3)n3c2CCCCC3)c1	nt	nt	?	i	i	nt
CCOc1ccc(CCNC(=O)Cn2ncc3c([nH]c4ccccc43)c2=O)cc1OCC	nt	nt	i	i	i	nt
Cc1cc(C(=O)CS(=O)(=O)c2ccc(Cl)cc2)cc(C)c1O	nt	i	i	nt	i	11µM
C=CCc1cc(C)ccc1OCCOCCn1ccnc1	i	i	i	?	-63.2	?
O=S(=O)(Nc1ccc(Cl)cc1NS(=O)(=O)c1ccccc1)c1ccccc1	i	nt	i	i	i	0.5µM
COC(=O)c1c(-c2ccc(OC)cc2)sc2cc3c(cc12)OCO3	nt	i	i	nt	i	11.2µM
CCOc1ccc(NC(=O)c2ccccc2O)cc1	?	i	i	?	i	i
CC(Oc1ccc(Cl)cc1)c1ccnn1S(=O)(=O)c1ccc(Cl)cc1 (centres undefined)	i	i	?	i	i	?
Cc1ccc(-n2ncc3c(NC4CCCCC4)ncnc32)cc1C	nt	nt	i	?	i	nt
c1ccc(CCNc2ncnc3nc[nH]c23)cc1	?	i	i	i	?	?
CCOc1ccc(NC(=O)CSc2n[nH]c(N)n2)c([N+](=O)[O-])c1	i	i	i	i	i	i
Clc1ccc(-c2c[n+](Cc3ccc(Cl)cc3Cl)c3n2CCCCC3)cc1	nt	i	i	nt	-102	i
Cc1cccc(NC(=O)CSc2nc(=O)n(CCN3CCOCC3)c3c2CCC3)c1	nt	nt	i	i	i	nt
CCCNC(=S)N1CCN(c2nc(C)nc3sc4c(c23)CCCC4)CC1	?	i	i	?	?	?
C/C(O)=c1/ccc2cccc3nc(C)nc1c23	i	i	nt	i	-79	?
CCCCn1cc(S(=O)(=O)c2cc(C)ccc2C)c(=O)c2cc(F)c(F)cc21	i	nt	i	i	i	nt
COc1cccc(C2/C(=C(/O)c3cnn(-c4ccccc4)c3C)C(=O)C(=O)N2CCN(C)C)c1OC (centres undefined)	1.1µM	i	i	i	i	i
COc1ccc(N(C)S(=O)(=O)c2cccc(C(=O)Nc3ccc(OC)nc3)c2)cc1	i	i	nt	i	-68	?
O=C(C1CCN(S(=O)(=O)c2ccc(Br)s2)CC1)N1CCN(c2cccc(C(F)(F)F)c2)CC1	?	nt	?	8.91µM	?	nt
O=C(CN1C(=O)c2ccccc2S1(=O)=O)c1ccc(OC(F)F)cc1	1.26µM	i	?	0.891µM	nt	i
SMILES	MARV entry inh	SARS PLpro yeast	FMDV inh	Lassa entry inh	HCMV inh	HCV inh
Cc1cc2nc(N3CCC(NC(C)c4nc(-c5ccccn5)no4)CC3)nc(C)c2cc1C (centres undefined)	nt	nt	i	nt	nt	nt
COc1ccc(O)c(/C=N/Nc2nc(C)cc(-c3ccccc3)n2)c1	?	nt	i	i	i	4µM
COc1ccc(/C=C/c2noc(-c3ccccc3O)n2)cc1	?	i	i	11µM	i	i
N#CC1=C(N)Oc2cc(N)ccc2C1c1cccc(F)c1 (centres undefined)	?	i	i	i	i	?
COc1cccc2cc(-c3nc4sc(C(=O)Nc5ccc(F)cc5F)c(C)c4c(=O)[nH]3)c(=O)oc12	nt	nt	i	i	+	nt
COc1ccc(N2CCN(C(=O)c3ccc4c(c3)N(Cc3ccc(F)cc3)C(=O)c3ccccc3S4=O)CC2)cc1 (centres undefined)	?	nt	i	?	i	nt
CCOC1=CC(=O)N(CCN)C1	nt	nt	nt	nt	i	nt
COc1ccc(N2CCN(c3ncnc4c3cnn4-c3ccc(C)cc3C)CC2)cc1	i	i	?	i	i	i
O=C(C1CCN(c2nc(-c3ccccc3)nc3c2CCC3)CC1)N1CCCC1	nt	nt	i	nt	i	11.2µM
CCOC(=O)c1c(NC(C)=O)sc2c1CCC(C=NCCCN(CC)CC)=C2Sc1ccccc1	?	nt	?	?	nt	7.9µM
Cc1ccc(O)c(NC(=O)c2nc3nc(C)cc(C(F)F)n3n2)c1	i	nt	i	?	i	nt
CCOc1ccc(Cl)cc1CSc1ncn[nH]1	?	i	i	i	-67.7	?
CCN(C(=O)CC(C)C)c1nnc(Cn2nnc3ccccc32)s1	i	i	?	?	i	12.6µM
CC(C)C(NC(=O)CN1C(=O)c2ccccc2S1(=O)=O)C(C)C	nt	i	i	nt	i	i
CCN(CC)c1ccc(NC(=O)c2cccn2-c2nnc(N3CCCCC3)s2)c(C)c1	nt	nt	?	?	i	nt
C=CCc1cccc(C=NNC(=O)CN2CCN(Cc3ccccc3)CC2)c1O	?	nt	nt	12µM	nt	nt
O=C(Nc1ccccc1N1CCOCC1)c1cccc2c(Br)cccc12	nt	i	i	nt	?	5.6µM
COc1ccccc1N1CCN(c2ncc3c(n2)CCN(Cc2ccccc2F)C3)CC1	nt	nt	i	i	i	nt
CC(=O)c1ccc(-c2ccc(C(=O)Nc3nc(-c4ccccn4)cs3)o2)cc1	nt	i	i	nt	i	2.5µM
O=C(O)c1cccc(-n2cnc3cccnc32)c1	i	nt	i	?	i	nt
O=C1C2C3C=CC(c4ccccc4)(C2C(=O)N1c1cccc(Cl)c1)C1C(=O)N(c2cccc(Cl)c2)C(=O)C31 (centres undefined)	?	i	i	?	i	10µM
Cc1nn2cc(-c3ccc(-c4ccccc4)cc3)nc2s1	?	i	i	11.2µM	i	i
Cc1nn(Cc2ccc(Cl)cc2Cl)c(C)c1NC(=O)Cn1nc([N+](=O)[O-])c(Cl)c1C	?	nt	?	i	i	?
COc1ccc(OC)c(C(=O)c2c(N)c(-c3nc(-c4ccc(C)c(C)c4)cs3)c3ccccn23)c1	i	nt	i	i	i	nt
CN(C)S(=O)(=O)c1cccc(NC(=O)c2ccc3c(c2)OCCO3)c1	i	i	i	i	i	?
O=C(CCc1ccc(S(=O)(=O)N2CCOCC2)cc1)N/N=C/c1ccc(F)cc1F	?	i	i	?	i	i

Screening data (PubChem)
